High-throughput results (PubChem)
A selection: hits, their analogues and other compounds. The true share with any hit is near 2.9%.
TRPM1 prom inh: reduces MITF-dependent TRPM1 promoter luciferase signal; SK-MEL-5 TRPM1 promoter luciferase, 24 h; inhibition, % at 12.5 µM; 330,000 tested, 0.83% active; AID 488899;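 active = mean inhibition across replicates of 60% or more, whatever share of single replicates reaches that level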
EBV LMP1 NFkB: Epstein-Barr LMP1 NF-kappaB reporter inhibition; inhibition, % at 12.5 µM; LMP1-induced NF-kappaB luciferase reporter cells, luminescence; 350,000 tested, 0.69% active; in the data active = inhibition above about 41%;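 also: 0% = neutral control wells and 100% = reference inhibitor control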
Peg3 prom inh: inhibitors of Peg3 promoter. 360,000 tested, 1.7% active. HeLa PEG-Prom luciferase reporter, luminescence, overnight. AID 588405. inhibition, % at 20 µM;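 active = inhibition of at least 50% at 20 µM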
CF NFkB block: inhibitors of cystic fibrosis induced NF-kB | inhibition, % at 5 µM | KKLEB NF-kB-GFP reporter, PAF-induced, GFP fluorescence overnight | 360,000 tested, 0.86% active;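 active = at least 50% inhibition at 5 µM, scaled per plate between neutral and stimulator controls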;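 also: PAF is a Pseudomonas aeruginosa culture filtrate used as stimulus; plate controls were PAF-stimulated DMSO wells for no effect and unstimulated DMSO wells for full effect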
Shn3 inh set2: inhibitors of Schnurri-3 3'UTR reporter in osteoblasts. 360,000 tested, 0.52% active. inhibition, % at 12.5 µM. Clone20 osteoblast Shn3 3'UTR firefly luciferase, 24 h;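 active = mean inhibition of at least 75% with every replicate also reaching 75%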;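 also: 0% = median of neutral control wells and 100% = pilot-screen positive control compound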
KKLEB cytotox: CF airway cell cytotoxicity counter-screen. KKLEB CF airway cells viability, ATPlite luminescence, overnight; hits give low values; cells stimulated with P. aeruginosa culture filtrate. activity change (cytotoxicity), % at 5 µM. 360,000 tested, 0.36% active. AID 602141;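 active = corrected activity change at or below -50% at 5 µM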
An asterisk follows results filed as active; x = no result given.

SMILES	TRPM1 prom inh	EBV LMP1 NFkB	Peg3 prom inh	CF NFkB block	Shn3 inh set2	KKLEB cytotox
COc1cc(OC)c2c(-c3cccc(-c4sccc4C(C)=O)c3)cc(=O)oc2c1	51	-2	-17	60*	13	-24
CCOC(=O)NCc1ccccc1	4	84*	2	-2	-15	-4
NC(=O)c1sc2nc3c(c(-c4ccco4)c2c1N)CCC3	7	31	29	76*	-2	-1
O=C(CCN1C(=O)/C(=C/c2ccccc2)SC1=S)NCCc1ccc(O)cc1	-5	5	95*	-3	-21	-4
Oc1ccccc1C=NNC(=S)Nc1ccc(F)cc1	5	30	-124	4	90*	-13
Nc1cc2c(cc1Br)-c1c(C(=O)O)cccc1C2O (stereo not drawn)	-14	23	-4	7	86*	18
O=C1C(Cl)=C(Nc2ccc3cn[nH]c3c2)C(=O)c2ccccc21	106*	12	97*	94*	96*	-92*
COc1cc(CSc2nnnn2-c2ccc(C)cc2)cc(OC)c1OC	23	27	26	-1	90*	-10
C/C(=N\NC(=S)Nc1cc(S(=O)(=O)N2CCOCC2)ccc1Cl)c1ccccc1F	27	9	53*	15	34	0
Cc1c(C(C)C)c(=O)n(-c2ccc(S(=O)(=O)NC3CCCCC3)cc2)n1C	26	23	10	18	88*	-9
COc1ccc(N2C(=O)CC(Sc3nnnn3-c3ccc(F)cc3)C2=O)cc1 (stereo not drawn)	22	6	114*	27	73	-2
O=C(Nc1ccccc1)C1Cc2c(-c3cccc(F)c3)ccnc2O1 (stereo not drawn)	x	x	18	-11	-6	5
CSc1cc(-c2ccccc2)n(Cc2c(Cl)cccc2Cl)c(=O)c1C#N	9	9	20	24	4	-33
Cc1ccc(C(C)C)c(OCc2ccc(C(=O)N/N=C/c3ccc(O)cc3O)cc2)c1	x	17	32	14	92*	-10
COCOc1ccc(-c2ncc(OCCN3CCCC3=O)nc2NC(=O)c2cc3ccccc3s2)cc1	x	x	-2	-31	12	-1
CCCCc1ccc(NC(=S)NCc2cccc(OC)c2)cc1	7	-3	4	-19	4	13
COc1ccc(CNc2oc(COc3ccc(Cl)cc3)nc2C#N)cc1	-2	-2	26	-7	-16	4
COc1cc2sc3ccc(-c4ccc(CN5CCOCC5)cc4)cc3c(=O)c2cc1OC	2	8	99*	-233	13	-20
CC(=O)N1c2ccc(Cl)cc2C2C=CCC2C1c1cccc2ccccc12 (stereo not drawn)	10	-3	66*	35	62	-18
N=c1c2c(ncn1Cc1ccco1)Oc1ccc3ccccc3c1C2c1ccccc1 (stereo not drawn)	20	-1	57*	17	31	-23
O=c1[nH]c(=O)n([C@H]2C[C@H](O)[C@@H](CO)O2)cc1C(F)(F)F	13	46*	22	-4	30	9
COc1cc2ncnc(NCc3ccc(C)o3)c2cc1OC	2	12	7	2	24	-7
Cc1ccc(Nc2c([N+](=O)[O-])ccc3nonc23)c(C)c1	-11	-3	6	14	3	-4
CC(=O)Oc1ccccc1Cn1c(C)c(C(=O)NCc2ccc(Cl)c(Cl)c2)sc1=O	x	x	24	-8	21	-1
CCOC(=O)C(Cc1c[nH]c2cc([N+](=O)[O-])ccc12)(NC(C)=O)C(=O)OCC	10	4	12	-36	8	12
c1ccc(/N=C2\N=C(Nc3ccccn3)c3ccccc32)nc1	54	31	64*	1	84	-19
